An excerpt weighted towards active compounds, which were near 1% of everything screened.
L3MBTL1 inh-1: qHTS Assay for the Inhibitors of L3MBTL1. Lethal(3)malignant brain tumor-like protein 1 (Homo sapiens), Q9Y468. AlphaScreen L3MBTL1–H3K9me1 peptide binding. Potency, µM (top dose mostly 57.1 µM), inactives show at the top dose activity, negative = inhibition, hits mostly inhibitors. actives 0.66% (n = 230,000). AID 485360, 2010; also: % is scaled to controls: 0 for no effect and ±100 for the full control effect; nearly all actives have a fitted effect of over 60% in size
Target sequence (Q9Y468 whole entry, looked up): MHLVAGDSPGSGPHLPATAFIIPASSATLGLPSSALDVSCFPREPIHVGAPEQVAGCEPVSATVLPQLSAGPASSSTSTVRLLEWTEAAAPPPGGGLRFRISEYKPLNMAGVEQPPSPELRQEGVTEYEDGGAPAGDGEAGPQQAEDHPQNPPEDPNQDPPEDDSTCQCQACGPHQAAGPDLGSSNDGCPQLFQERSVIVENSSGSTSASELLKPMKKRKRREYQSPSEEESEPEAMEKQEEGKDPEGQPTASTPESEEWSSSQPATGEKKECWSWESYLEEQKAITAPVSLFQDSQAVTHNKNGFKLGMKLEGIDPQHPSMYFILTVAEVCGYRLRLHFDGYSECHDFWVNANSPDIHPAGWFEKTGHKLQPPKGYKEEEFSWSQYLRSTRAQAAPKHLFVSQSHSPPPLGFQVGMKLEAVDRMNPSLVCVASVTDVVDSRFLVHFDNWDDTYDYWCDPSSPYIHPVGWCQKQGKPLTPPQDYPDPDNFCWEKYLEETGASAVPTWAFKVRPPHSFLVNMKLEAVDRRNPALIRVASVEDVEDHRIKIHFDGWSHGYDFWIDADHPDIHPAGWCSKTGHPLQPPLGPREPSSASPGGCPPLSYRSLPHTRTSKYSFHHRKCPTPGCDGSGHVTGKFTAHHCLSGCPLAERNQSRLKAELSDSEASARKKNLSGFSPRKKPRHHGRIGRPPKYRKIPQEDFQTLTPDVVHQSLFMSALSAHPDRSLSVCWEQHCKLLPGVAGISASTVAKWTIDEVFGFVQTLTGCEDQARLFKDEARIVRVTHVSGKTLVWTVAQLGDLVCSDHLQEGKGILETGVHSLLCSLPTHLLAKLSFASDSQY
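L3MBTL1 50 nM + b-AHA-H3(1-15)K9me1 75 nM, 30 min RT; compound added, 30 min RT; streptavidin donor/Ni-chelate acceptor beads 10 ug/mL each final, 30 min RT dark; AlphaScreen read.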
RECQ1 inh: qHTS Assay for Inhibitors of RecQ-Like Dna Helicase 1 (RECQ1) | ATP-dependent DNA helicase Q1 (Homo sapiens), P46063 | RECQ1 DNA unwinding, red fluorescence kinetic read | Potency, µM (top dose mostly 57.3 µM), inactives show at the highest dose activity, negative = inhibition, hits mostly inhibitors | actives 0.54% (n = 240,000) | AID 2549, 2010;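 also: plate controls were vehicle for no effect and no enzyme for full effect; nearly all actives have a fitted effect of over 30% in size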
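RECQ1T1 50 nM; forked duplex (20 bp + 30-nt ss tails) 200 nM, ATP 2 mM final; pH 8.0, 2 mM MgCl2, 2.5 ug/ml poly(dI-dC); 15 min compound preincubation; discontinuous kinetic read over 2 h at RT.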
FEN1 inh: qHTS Assay for the Inhibitors of Human Flap endonuclease 1 (FEN1); P39748; Potency, µM (titrated, usually from 114 µM), without a hit: at the highest dose activity change, negative = inhibition, usual class: inhibitors; AID 588795, 2011; actives 0.35% (n = 390,000); Recombinant FEN1 flap cleavage, fluorescence, 15 min; also: % is scaled to controls: 0 for no effect and ±100 for the full control effect; nearly all actives have a fitted effect of over 65% in size
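With each library titrated from low to high concentration, compounds met 10 nM FEN1 for 15 min at room temperature before 50 nM substrate was added; readings at 0 and 15 min fed four-parameter Hill curve fits.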
APE1 inh: qHTS Assay for Inhibitors of the Human Apurinic/apyrimidinic Endonuclease 1 (APE1); DNA repair nuclease/redox regulator APEX1 (Homo sapiens), P27695; recombinant APE1, TAMRA/BHQ-2 abasic DNA cleavage fluorescence; Potency, µM (titrated, usually from 65.8 µM), inactives show top-dose activity change, negative = inhibition, actives largely listed as inhibitors; actives 0.35% (n = 350,000); AID 2517, 2012;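 also: plate controls were vehicle for no effect and reference inhibitor for full effect; nearly all actives have a fitted effect of over 55% in size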
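Kinetic fluorescence read (525 ex/598 em nm, three reads 60 s apart) of AP-site incision; signal = third minus first read. Enzyme 0.75 nM, dual-labelled THF duplex 50 nM, compound preincubation 15 min RT.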
BLM inh: qHTS Assay for Inhibitors of Bloom's syndrome helicase (BLM) | RecQ-like DNA helicase BLM (Homo sapiens), P54132 | recombinant BLM DNA unwinding, fluorescence dequenching | Potency, µM (doses to about 56.1 µM), for the others: at the top dose activity change, negative = inhibition, hits mostly inhibitors | actives 0.2% (n = 350,000) | AID 2528, 2010;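 also: plate controls were vehicle for no effect and no enzyme for full effect; nearly all actives have a fitted effect of over 35% in size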
WRN inhibitor: qHTS for Inhibitors of WRN Helicase | Potency, µM (titrated, usually from 114 µM), inactives show at the top dose activity change, negative = inhibition, hits mostly inhibitors | WRN helicase unwinding, fluorescent forked duplex, kinetic | actives 0.46% (n = 360,000) | Bifunctional 3'-5' exonuclease/ATP-dependent helicase WRN (Homo sapiens), Q14191; also: % is scaled to controls: 0 for no effect and ±100 for the full control effect; nearly all actives have a fitted effect of over 55% in size
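Kinetic red-fluorescence monitoring (525/598 nm) tracks WRN helicase activity after 100 nM fluorophore-quencher forked duplex and 2 mM ATP are added to 20 nM enzyme pretreated 15 min at room temperature with compound.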
L3MBTL1 inh-2: qHTS Assay for the Inhibitors of L3MBTL1: Hit Validation | shares compounds with L3MBTL1 inh-1 | L3MBTL1 methyl-lysine binding inhibition, biochemical qHTS | Potency, µM, hits mostly inhibitors | actives 91% (n = 500) | AID 540279, 2011; also: nearly all actives have a fitted effect of over 70% in size
AlphaScreen ctr2: qHTS Assay for the Inhibitors of L3MBTL1: Hit Validationin AlphaScreen Counterscreen | shares compounds with L3MBTL1 inh-1 | AlphaScreen counterscreen, signal inhibition | Potency, µM (top dose mostly 57.1 µM), inactives show at the highest dose activity change, negative = inhibition, hits mostly inhibitors | 500 tested, under 10 active; also: 0% is about no effect
Starred values were filed as active, the others as inactive; i = inactive; ? = inconclusive; / = no result given; [ ] = remark or other dose. Calls follow the shape of the dose curve; as a rule, active = well fitted curve in the direction sought with a large enough effect; inconclusive = small, poorly fitted or top-dose-only effect, or another doubt; inactive = no such curve, though single readings can be large; an effect the other way counts as inactive or inconclusive. Potency is read from the fitted curve at half-maximal effect.

SMILES | L3MBTL1 inh-1 | RECQ1 inh | FEN1 inh | APE1 inh | BLM inh | WRN inhibitor | L3MBTL1 inh-2 | AlphaScreen ctr2
CCN(CC)S(=O)(=O)c1ccc2oc(C(=O)NCc3ccccc3OC)c(C)c2c1 | / | / | -2% | / | -5% | / | / | /
CCCN(C(=O)c1cccc(-n2cccc2)c1)c1c(N)n(Cc2ccccc2)c(=O)[nH]c1=O | 10µM* | / | -6% | 6.7µM* | / | 50µM* | 4.7* | 10%
O=C(CSc1cccc2cccnc12)Nc1ccc(S(=O)(=O)N2CCOCC2)cc1 | 22µM* | 1% | -8% | -5% | 0% | -8% | ? | ?
COCCCN(C(=O)c1cc(-c2ccco2)nc2ccccc12)c1c(N)n(Cc2ccccc2)c(=O)[nH]c1=O | 32µM* | / | -7% | -36% | / | -28% | 19* | 6%
Oc1[nH]c2ccccc2c1N=NC(=S)N1CCOCC1 | 28µM* | i | -10% | -6% | -7% | -5% | 21* | ?
COc1ccc(CNc2ccnc(-c3ccc(N(C)C)cc3)n2)c(OC)c1 | / | i | / | -4% | -9% | / | / | /
O=C(O)c1cccc(-n2cccc2/C=C\[N+](=O)[O-])c1 | 32µM* | -28% | ? | 13µM* | 6% | ? | 21* | 14%
CC(C)CC(OC(=O)c1ccc(Cl)nc1)C(=O)NC1CCCC1 (stereo not given) | / | / | -1% | 12% | -1% | -4% | / | /
O=C(O)C1C2C=CC(O2)C1C(=O)NCCC1=CCCCC1 (stereo not given) | 18µM* | -2% | 5% | -5% | 2% | -19% | 3.8* | 2%
CCCN(C(=O)c1cc(S(=O)(=O)N2CCc3ccccc32)cn1C)c1ccc(OCC)cc1 | / | / | 3% | / | -2% | / | / | /
O=[N+]([O-])c1cccc2cn[nH]c12 | -6% | 1% | ? | -10% | 4% | 4% | / | /
COc1ccc(C(N)c2nccc3cc(OC)c(OC)cc23)cc1OC (stereo not given) | 28µM* | / | -7% | -19% | -2% | 12% | 12* | ?
Oc1ccc(-c2cn3ccccc3n2)cc1O | / | / | 10% | 21% | -3% | -10% | / | /
CC(C)C1C(=O)N(Cc2cn(CCC3OCCCO3)nn2)CCS(=O)(=O)N1Cc1ccc(-c2ccc(Cl)c(Cl)c2)cc1 (stereo not given) | / | / | / | / | / | -4% | / | /
Cc1ccc(/C=C/C(=O)N2CCc3ccccc32)o1 | 32µM* | ? | -18% | ? | ? | ? | 6* | -1%
CCOc1ccc2c(c1)c(=O)c(C(=O)c1ccc3c(c1)OCO3)cn2Cc1cccc(F)c1 | / | / | 9% | / | -4% | / | / | /
O=c1cc(OCc2ccccc2)cc[nH]1 | 28µM* | / | 0% | 11% | / | 4% | 6* | -20%
CC(C)C1Nc2ccc(C(=O)O)cc2C2C=CCC21 (stereo not given) | 4.5µM* | 13% | ? | 4% | -7% | 50µM* | 3* | -20%
CCCN1C(=O)/C(=C/c2ccc(C)o2)SC1=Nc1ccc(OCC)cc1 | -14% | 1% | -3% | 0% | -6% | -10% | / | /
N#Cc1cccc(NC(=O)CNc2cccc(S(=O)(=O)N3CCCCC3)c2)c1 | 3% | / | 1% | 11% | / | -2% | / | /
O=C(Oc1ccccc1F)c1ccc2c(=O)n3c(nc2c1)CCC3 | 35µM* | / | -19% | 18% | / | -17% | ? | 9%
Cc1cc(Br)cc2c1N(Cc1ccccc1OC(C)C)C(=O)C2=O | / | / | -21% | / | -10% | / | / | /
CCN1/C(=C\C(=S)Nc2ccccc2)Sc2ccccc21 | -6% | -1% | -5% | -4% | -9% | -14% | / | /
CCCCn1c(NS(=O)(=O)c2ccc(C)cc2)c(S(=O)(=O)c2ccccc2)c2nc3ccccc3nc21 | 5µM* | -22% | -14% | -6% | 7.1µM* | -19% | 21* | 0%
C#CCN1C(=O)S/C(=C\c2ccc(-c3ccc(Cl)c(C(=O)O)c3)o2)C1=O | ? | / | ? | 4% | -7% | -4%[11.6 µM] | / | /
SMILES | L3MBTL1 inh-1 | RECQ1 inh | FEN1 inh | APE1 inh | BLM inh | WRN inhibitor | L3MBTL1 inh-2 | AlphaScreen ctr2
O=[N+]([O-])c1ccc(Sc2ccccn2)nc1 | -5% | i | -1% | ? | 1% | 5% | / | /
Cc1ccnc2nc(C(=O)Nc3nc(-c4ccccn4)cs3)nn12 | 14µM* | -26% | ? | ? | -26% | ? | 4.2* | ?
c1coc(-c2nc3ccccc3nc2-c2ccco2)c1 | 32µM* | ? | -28% | -12% | 16µM* | ? | ? | 10%
CC1=NOC(=O)/C1=C\c1ccc(-c2ccc(Br)cc2C(=O)O)o1 | 22µM* | -15% | -11% | 3% | -2% | 50µM* | 27* | 2%
COc1cc2cc(CNc3ccccc3)c(=O)n(CC(=O)Nc3cccc(Cl)c3C)c2cc1OC | / | / | -20% | / | -2% | / | / | /
COC(=O)\C(C(C)=O)=C(/C=C/C=C/C=C/N(C)C)N(C)C | 7.1µM* | 25µM* | ? | 7.9µM* | -16% | 21µM* | 3* | ?
O=C(NC1CCCC1)c1c[nH]c2ccc(S(=O)(=O)Nc3cccc(C(F)(F)F)c3)cc2c1=O | / | / | -19% | / | -7% | / | / | /
O=C(O)CN1C(=O)/C(=C/c2ccc(SCc3ccccc3)o2)SC1=S | 2.2µM* | 25µM* | -19% | 28µM* | 126% | ? | 4.7* | ?
O=C1CCCC(O)=C1Sc1ccccc1C(=O)O | 16µM* | i | ? | ? | 6% | -6%[11.6 µM] | 2.4* | ?
COCCNC(=O)C1Nc2ccc(C(F)(F)F)cc2C2C=CCC12 (stereo not given) | / | / | -1% | / | / | 13% | / | /

Screens as filed in PubChem.
